SNCA viab count – cell viability loss counter-screen; HEK-293-SNCA-luc viability, GF-AFC fluorescence, 24 h; Potency, µM (highest dose often 57.1 µM), for inactives: at the top dose activity change, negative = cytotoxicity, usual class: cytotoxic; hit rate 0.12% among 150,000; AID 1671193;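 further: 0% = DMSO-treated cells and -100% = medium-only wells without cells; nearly all actives have a fitted effect of over 30% in size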
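HEK-293-SNCA-luc cells (1500/well) plated 24 h, then exposed 24 h to a dilution series; GF-AFC added 30 min at 37C, fluorescence 405/540 nm; normalised to medium-only and DMSO wells, Hill fit.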
Luciferase inh – blocks purified firefly luciferase enzyme activity; P08659; AID 1347043; Potency, µM (series often up to 115 µM), hits mostly inhibitors; hit rate 2.5% among 76,000; purified P. pyralis luciferase, luminescence, biochemical; further: nearly all actives have a fitted effect of over 65% in size
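Cell-free enzyme assay, 10nM P. pyralis luciferase, luciferin and ATP each at 10uM. Inhibition profiled over a 6-point titration, read as luminescence.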
3T3 cytotox – cytotoxic compounds in NIH 3T3 cells. Potency, µM (top dose mostly 96.7 µM), for inactives: at the top dose activity change, negative = cytotoxicity, hits mostly inhibitors. AID 1345082. NIH 3T3 viability, CellTiter-Glo ATP luminescence, 48-72 h. hit rate 4.3% among 94,000; further: nearly all actives have a fitted effect of over 55% in size
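Mouse fibroblast NIH 3T3 cells, 400 per well, received compound via pintool and were incubated for 48 or 72 hr prior to CellTiter-Glo ATP luminescence measurement.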
hNpr1 antagonist – blocks ANP-stimulated signaling of human Npr1 receptor. P16066. AID 1347048. hit rate 1.6% among 76,000. Potency, µM (top dose mostly 46.3 µM), inactives show top-dose activity change, negative = inhibition, most hits filed as inhibitors. HEK293 hNpr1 GloSensor cGMP, ANP-stimulated luminescence; calls by dose curve; further: nearly all actives have a fitted effect of over 60% in size
Target sequence (P16066 whole entry, looked up): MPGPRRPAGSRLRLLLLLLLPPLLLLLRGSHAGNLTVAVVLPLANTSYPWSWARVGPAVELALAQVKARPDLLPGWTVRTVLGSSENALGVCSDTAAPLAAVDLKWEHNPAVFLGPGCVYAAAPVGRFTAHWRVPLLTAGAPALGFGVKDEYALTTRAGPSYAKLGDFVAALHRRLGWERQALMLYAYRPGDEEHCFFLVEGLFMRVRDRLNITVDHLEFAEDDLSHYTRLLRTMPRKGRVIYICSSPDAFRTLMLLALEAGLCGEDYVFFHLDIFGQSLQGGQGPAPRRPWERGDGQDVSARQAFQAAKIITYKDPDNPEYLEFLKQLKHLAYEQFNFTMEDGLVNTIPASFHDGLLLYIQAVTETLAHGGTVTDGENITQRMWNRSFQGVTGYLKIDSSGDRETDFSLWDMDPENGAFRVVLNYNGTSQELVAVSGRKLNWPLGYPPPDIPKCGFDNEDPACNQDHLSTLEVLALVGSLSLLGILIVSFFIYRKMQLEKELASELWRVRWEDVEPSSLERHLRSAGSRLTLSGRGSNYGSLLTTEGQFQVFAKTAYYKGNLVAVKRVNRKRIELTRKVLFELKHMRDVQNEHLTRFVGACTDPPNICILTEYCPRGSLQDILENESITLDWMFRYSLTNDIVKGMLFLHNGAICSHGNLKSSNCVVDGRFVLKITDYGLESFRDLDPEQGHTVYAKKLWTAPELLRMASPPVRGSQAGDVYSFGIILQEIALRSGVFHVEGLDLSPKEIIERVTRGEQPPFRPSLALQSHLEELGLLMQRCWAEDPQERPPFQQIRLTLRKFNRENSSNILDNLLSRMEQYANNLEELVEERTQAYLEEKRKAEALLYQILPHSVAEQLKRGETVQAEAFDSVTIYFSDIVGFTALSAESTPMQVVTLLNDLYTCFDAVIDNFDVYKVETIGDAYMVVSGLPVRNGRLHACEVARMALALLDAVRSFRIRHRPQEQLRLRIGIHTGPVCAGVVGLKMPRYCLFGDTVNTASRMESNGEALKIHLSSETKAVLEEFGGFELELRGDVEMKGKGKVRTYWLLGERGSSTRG
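Compound pre-incubated 30 min at room temperature on GloSensor-loaded HEK293 cells stably carrying hNpr1 and the pGS-40F cGMP biosensor. Stimulation uses hNppA at 0.1 nM final; luminescence is taken at baseline and 20 min post-agonist.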
HEK293 tox – kills HEK 293 cells. HEK 293 viability, ATP luminescence (CellTiter-Glo), 48-72 h. Potency, µM (series often up to 115 µM), for the others: at the top dose activity change, negative = cytotoxicity, most hits filed as inhibitors. hit rate 6.6% among 94,000; further: nearly all actives have a fitted effect of over 60% in size
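ATP-coupled CellTiter-Glo luminescence served as viability read-out, recorded 10 min after reagent addition at room temperature. HEK 293 cells, 250 cells/well, had been incubated with pintool-transferred compound for 48 or 72 hr at 37 degree Celsius.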
SNCA expr inh – reduces expression of the alpha-synuclein gene | Potency, µM (highest dose often 57.2 µM), without a hit: at the highest dose activity change, negative = inhibition, actives largely listed as inhibitors | AID 1671194 | HEK-293 SNCA-luciferase knock-in, luminescence, 24 h | hit rate 0.17% among 140,000;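 further: plate controls were DMSO cells for no effect and cell-free wells for full effect; nearly all actives have a fitted effect of over 45% in size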
An asterisk follows results filed as active; i = inactive; ? = inconclusive; · = no result given; [ ] = remark or other dose. The list is not random: actives were taken first. Their share in the collection is about 7.2%. Unless noted, the call rests on the fitted dose curve; in most records, active means well fitted curve in the direction sought with a large enough effect; inconclusive means small, poorly fitted or top-dose-only effect, or another doubt; inactive means no such curve, though single readings can be large; an effect the other way counts as inactive or inconclusive. Unless noted, on the % scale 0 is the no-effect control and ±100 the full control effect; potency means the concentration at half of the fitted maximal effect.

SMILES | SNCA viab count | Luciferase inh | 3T3 cytotox | hNpr1 antagonist | HEK293 tox | SNCA expr inh
CCn1nc(C)c(-c2cc(C(=O)N3CCC(CCOc4ccccc4)C3)no2)c1C (configuration not stated) | -10.0% | i | ? | ? | 25.1µM* | -20.0%
O=C1NCCCCCN(Cc2cccnc2)[C@@H]2CN(Cc3cccc(F)c3)CC[C@@H]12 | -7.2% | i | -16.4% | 1.3% | ? | 5.5%
COc1ccc(Nc2ccnc(N3CCC(C(=O)NC4CCCC4)CC3)n2)cc1 | -17.7%[12.5 µM] | · | 35.5µM* | · | ? | 0.8%
O=C1NC(=NC2CCCC2)C2(CCN(Cc3ccncc3)C2)N1c1cccnc1 (configuration not stated) | 11.0% | · | ? | · | -14.3% | -1.4%
COCCN1Cc2ccc(NCC(C)C)nc2C(C)(C(=O)Nc2ccccc2)C1 (configuration not stated) | -11.4%[87.6 µM] | i | ? | -12.2%[70.6 µM] | ? | -8.3%[87.6 µM]
COCCOC1CN(C2CCN(C(=O)COc3ccc(F)cc3)CC2)C12CCCCC2 (configuration not stated) | 0.7% | i | -22.4% | 0.0% | -22.6% | 27.0%
COc1ccc(C(=O)N2CC[C@H]3C(=O)NCCCCCCN(Cc4ccncc4)[C@@H]3C2)cc1 | -14.6% | i | -14.3% | 2.8% | -0.6% | 3.0%
O=C(N[C@H]1CCN2C(=O)c3cc(Br)ccc3NC(=O)[C@@H]2C1)c1ccco1 | 3.3%[87.6 µM] | i | 89.1µM* | 2.4%[70.6 µM] | ? | -26.5%[87.6 µM]
Clc1ccccc1C1(c2ccnc(NC3CCC3)n2)CCNCC1 | ? | i | 28.2µM* | -20.6% | 35.5µM* | -24.3%
O=C1CCN(C2CCN(Cc3ccccc3)CC2)CCCC(C(=O)NCc2ccccc2)CCN1 (configuration not stated) | -3.5% | i | -12.6% | 5.9% | -12.4% | 15.2%
O=c1c2c(nc3cc[nH]n13)CN(S(=O)(=O)c1ccc(F)c(Cl)c1)CC2 | 10.9% | i | -3.7% | -1.2% | -5.0% | -0.1%
COc1ccc(CN2CCC(N3Cc4cnc(C)n4C3=O)CC2)cc1 | -2.3%[87.6 µM] | i | -17.8%[138 µM] | 0.0%[70.6 µM] | ? | 22.7%[87.6 µM]
CN1C(=O)C(CC(=O)N2CCN(Cc3cccc(Cl)c3)CC2)=C2CCCCC21 (configuration not stated) | 1.6% | i | -27.6% | -0.5% | ? | -12.8%
O=C(N[C@@H](Cn1cc(Cl)c(=O)[nH]c1=O)C(=O)O)C1CC1 | 3.2%[87.6 µM] | i | 1.4%[138 µM] | -17.1%[70.6 µM] | i | ?
O=C(NCCc1ccc(Cl)cc1)C1CCN(c2nccc(Nc3ccccc3Cl)n2)CC1 | -18.3% | · | ? | · | ? | -6.9%
O=C(Nc1cccc(C(F)(F)F)c1)c1cnc2c(c1)N(Cc1ccccc1)CCC2 | -16.1%[87.6 µM] | i | 31.6µM* | -30.3%[70.6 µM] | 63.1µM* | -27.9%[87.6 µM]
CN(Cc1ccccc1)C(=O)C1CCCN(Cc2cccc(-c3ccsc3)c2)C1 (configuration not stated) | · | · | ? | · | 39.8µM* | ·
COC(C)(C)C(=O)N1CCc2onc(-c3ccc4c(c3)OCO4)c2C1 | -7.3% | i | ? | 5.5% | ? | 15.2%
COc1ccc(NC(=O)Cn2c(-c3ccccc3)nc(C)c(CCO)c2=O)cc1OC | ? | i | ? | -4.0% | ? | 10.8%
NC(=O)C(=O)N1CCN2C(=O)c3cc(-c4ccc(Cl)cc4)ccc3NC(=O)[C@@H]2C1 | -17.2%[87.6 µM] | i | ? | -1.2%[70.6 µM] | ? | ?
O=[S+]1([O-])NC2(CCN(Cc3cccc4ccccc34)C2)CNc2ccccc21 (configuration not stated) | -6.8% | i | ? | ? | 39.8µM* | 7.4%
COCc1nc(C2CCCN(C(=O)Nc3ccccc3C)C2)no1 (configuration not stated) | 0.1%[12.5 µM] | i | i | -3.5% | 16.0% | 12.7%
O=C1Nc2ccccc2CN(Cc2ccc(F)cc2)C12CCNCC2 | -9.3% | · | ? | · | 39.8µM* | -4.2%
CCCNC(=O)C1COC2(CCN(C(=O)c3ccco3)CC2)N1C(=O)c1ccc(F)cc1 (configuration not stated) | 2.0% | i | -15.2% | 3.3% | -11.6% | -22.0%
Cc1noc(-c2ccc3c(c2)OCO3)c1C(=O)N1CCC(Cc2ccc(F)cc2)CC1 | -19.8% | i | 35.5µM* | ? | 28.2µM* | ?
SMILES | SNCA viab count | Luciferase inh | 3T3 cytotox | hNpr1 antagonist | HEK293 tox | SNCA expr inh
O=C(NCc1ccccc1)C1CCCN1c1nccc(Nc2ccccc2F)n1 (configuration not stated) | -4.6%[12.5 µM] | · | -31.7% | · | ? | -8.4%
CCOC(=O)c1cccc(NC(=O)c2c(C)oc3ccn(Cc4ccc(F)cc4)c(=O)c23)c1 | -3.6% | i | ? | -5.0% | 39.8µM* | -12.4%
O=C(C1CCCN([S+](=O)([O-])c2cccc(C(F)(F)F)c2)C1)N1CCC(c2nc3ccncc3[nH]2)C1 (configuration not stated) | 2.4% | · | -30.5% | · | -19.5% | 21.1%
CCc1cccc2c(C(CC(=O)NCCc3ccc(OC)c(OC)c3)c3cccc(OC)c3)c[nH]c12 (configuration not stated) | -6.0% | i | ? | -14.7% | 25.1µM* | -15.6%
COc1ccc(-c2cc(C[C@H]3CNCC[C@H]3CC(=O)NC(C)C)no2)cc1 | 2.9%[87.6 µM] | i | -10.5%[174 µM] | -4.1%[70.6 µM] | -20.6%[172 µM] | 0.3%[87.6 µM]
C[C@@H]1C(=O)O[C@H]2[C@H]1CC[C@@]1(C)Cc3sc(NC(=O)CCC(=O)O)nc3[C@@H](C)[C@H]21 | 0.2%[87.6 µM] | ? | -4.1%[174 µM] | -17.2%[70.6 µM] | 1.5%[172 µM] | ?
CC(C)C(NC(=O)c1cn(C2CCC(N)CC2)nn1)c1nc(C2CC2)no1 (configuration not stated) | 0.8% | i | -16.9% | 9.6% | -12.2% | 8.5%
Cc1cc(C)n(CC(=O)N2CC(N(C)Cc3cccnc3)C2)n1 | 3.7% | 35.5µM* | i | 1.0% | 8.6% | 113.0%
O=C(C1CCCN(Cc2cccc(-c3ccsc3)c2)C1)N1CCN(Cc2ccccc2)CC1 (configuration not stated) | · | · | 39.8µM* | · | 39.8µM* | ·
COc1ccccc1Nc1ncc2c(n1)CN(C(=O)c1cccc(O)c1)CCN2 | -13.3%[87.6 µM] | i | -3.0%[138 µM] | -26.0%[70.6 µM] | 100µM* | -25.6%[87.6 µM]
CCN(CC)CC[C@H]1CN(C(=O)c2ccc(OC)cc2)CC[C@H]1CC(=O)O | 5.1%[87.6 µM] | i | 0.2%[138 µM] | -20.8%[70.6 µM] | -0.2%[172 µM] | 23.8%[87.6 µM]
CC(=O)NC1(C)CCN(Cc2ccc(-c3cccc(C(F)(F)F)c3)cc2)C1 (configuration not stated) | -27.0%[87.6 µM] | 63.1µM* | 44.7µM* | -15.1%[70.6 µM] | 50.1µM* | 124.4%[87.6 µM]
Cc1ccc(C(=O)N[C@H]2CO[C@H]3[C@@H]2OC[C@H]3OC(=O)Nc2ccccc2)cc1 | -7.6%[87.6 µM] | ? | -28.5%[174 µM] | ? | ? | 81.0%[87.6 µM]
O=C(NCc1ccccc1Cl)C1CCN(Cc2ccccc2-c2ccccc2F)CC1 | · | · | 44.7µM* | · | ? | ·
CC(=O)N1CCCN(c2ncnc3c2CN(c2ccc([N+](=O)[O-])cc2)C(=O)N(C)C3)CC1 | -2.3% | i | -17.6% | 9.3% | 4.5% | -4.6%
